We go through 40 molecules from PubChem BioAssay (Tox21).

Results filed as inconclusive are left out. Entries that show only a call come without a potency. Unmarked numbers belong to inactive results. The source made the active and inactive calls. The call rests on the fitted dose curve.
Potency means the concentration at half of the fitted maximal effect.

Sequence of Thyrotropin receptor (Homo sapiens) (P16473 whole entry, looked up): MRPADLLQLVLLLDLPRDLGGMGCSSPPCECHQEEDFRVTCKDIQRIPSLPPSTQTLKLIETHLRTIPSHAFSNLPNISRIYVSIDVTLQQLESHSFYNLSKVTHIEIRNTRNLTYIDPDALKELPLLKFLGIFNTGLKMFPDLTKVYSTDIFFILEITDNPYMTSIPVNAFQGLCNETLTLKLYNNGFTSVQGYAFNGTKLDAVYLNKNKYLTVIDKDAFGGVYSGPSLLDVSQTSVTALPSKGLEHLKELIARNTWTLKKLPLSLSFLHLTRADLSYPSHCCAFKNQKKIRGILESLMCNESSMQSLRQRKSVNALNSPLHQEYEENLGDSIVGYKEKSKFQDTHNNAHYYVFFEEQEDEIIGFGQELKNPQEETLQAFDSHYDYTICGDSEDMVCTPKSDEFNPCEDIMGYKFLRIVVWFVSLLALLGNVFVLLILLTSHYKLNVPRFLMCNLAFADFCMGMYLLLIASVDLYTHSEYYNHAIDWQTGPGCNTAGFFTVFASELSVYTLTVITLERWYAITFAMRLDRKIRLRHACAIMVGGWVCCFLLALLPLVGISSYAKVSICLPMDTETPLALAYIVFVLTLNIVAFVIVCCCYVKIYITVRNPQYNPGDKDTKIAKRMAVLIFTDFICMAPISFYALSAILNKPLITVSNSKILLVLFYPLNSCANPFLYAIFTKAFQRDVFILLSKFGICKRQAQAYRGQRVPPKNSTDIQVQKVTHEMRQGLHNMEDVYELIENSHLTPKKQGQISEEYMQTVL

This assay concerns the target Thyrotropin receptor (Homo sapiens) (UniProt P16473). The experiment in a line: qHTS assay to identify small molecule antagonists of the thyroid stimulating hormone receptor (TSHR) signaling pathway (AID 1259385). Further: nearly all actives have a fitted effect of over 20% in size. As to conditions: TSHR-HEK293 cAMP HTRF, TSH-stimulated antagonist mode; series mostly up to 92.4 µM. The text has this: U.S. Tox21 Program National Center for Advancing Translational Sciences [NCATS] NIH Chemical Genomics Center [NCGC] U.S. Environmental Protection Agency [EPA] National Institutes of Environmental Health Sciences [NIEHS] National Toxicology Program [NTP] U.S. Food and Drug Administration [FDA] Tox21 Assay Overview: TSHR is the receptor for thyrotropin (thyroid stimulating hormone or TSH), a member of the glycoprotein hormone family. TSH is released by the anterior pituitary gland and is the main regulator of thyroid gland growth and development. Upon binding circulating thyrotropin, a G-protein signal cascade activates adenylyl cyclase and […] cAMP concentration is increased. cAMP is a key second messenger involved extensively in cellular signal transduction pathways associated with the majority of G-protein coupled receptors (GPCRs). The activation of these GPCRs by neurotransmitters, lipids, nucleotides, peptides and hormones results in the activation or the inhibition of plasma membrane-bound adenylate cyclase through heterotrimeric G-proteins. A cell-based TSHR assay can be used to screen chemical compounds that modulate TSHR either in agonist or antagonist mode.
Tox21 Assay Protocol Summary: TSHR-Hek293 cells were dispensed at 800 cells/4uL/well in 1536-well white plates using a Multidrop dispenser. After the assay plates were incubated at a 37C/5% CO2 incubator for 18 hrs, 23 nL of compounds dissolved in DMSO, positive controls or DMSO only was transferred to the assay plate by a pin tool, followed by 1 ul medium containing Ro20-1724. For the antagonist mode screening, 1 uL of TSH was added on the top of the cell/compound mixtures to achieve a final agonist concentration of 1.5 ng/mL. After 30 min of incubation at room temperature, 2.5 ul/well of cAMP-d2 and 2.5 ul/well of anti-cAMP-cryptate were added respectively into the assay plates using a Flying Reagent Dispenser. The plates were incubated at room temperature for 1 hr. The fluorescence intensity in the plates was measured using an Envision plate reader. Each test compound was measured at 15 concentrations and in triplicates.
With `CC(C)[C@H](C(=O)OC(C#N)c1cccc(Oc2ccccc2)c1)c1ccc(OC(F)F)cc1` (stereo not given in full), the Potency entry is “inactive”.

For the molecule `[Hg+2].[I-].[I-]`, the Potency was 43.3 µM (active).

`Cn1[nH]nnc1=S`: the Potency entry is “inactive”.

As for `CCOC(=O)OC1=C(c2cc(C)ccc2C)C(=O)NC12CCC(OC)CC2` (stereo not given), the Potency result is “inactive”.

Consider `CC(c1ccc(O)cc1)c1ccc(O)cc1`, for which the Potency result was “inactive”.

With `CC(C)(COCC1CO1)COCC1CO1` (stereo not given), the Potency entry is “inactive”.

`CN(CCCC(O)c1cccnc1)N=O` (stereo not given): the Potency entry was “inactive”.

With `c1cc[c]([Sb]([c]2ccccc2)[c]2ccccc2)cc1`, the Potency entry was “inactive”.

Turning to `C=CCC1=C(C)C(OC(=O)C2C(C=C(C)C)C2(C)C)CC1=O` (stereo not given), the Potency is 61.1 µM (active).

Regarding `Brc1c(Br)c(Br)c(Oc2c(Br)c(Br)c(Br)c(Br)c2Br)c(Br)c1Br`, the activity change, negative = inhibition is 0.486% [at 19 µM].

For the molecule `COC(=O)N(C(=O)N1CO[C@@]2(C(=O)OC)Cc3cc(Cl)ccc3C2=N1)c1ccc(OC(F)(F)F)cc1`, the Potency result is “inactive”.

As for `N#CCCSCCC#N`, the Potency entry is “inactive”.

With `COC(=O)N(C(=O)N1COC2(C(=O)OC)Cc3cc(Cl)ccc3C2=N1)c1ccc(OC(F)(F)F)cc1` (stereo not given), the Potency entry was “inactive”.

`CC(C)(C)c1cc([N+](=O)[O-])cc(C(C)(C)C)c1O`: the Potency entry is “inactive”.

Consider `c1ccc(OCC2CO2)cc1` (stereo not given), for which the Potency entry is “inactive”.

As for `CC(C)CCCCCOC(=O)c1ccccc1C(=O)OCCCCCC(C)C`, the Potency entry was “inactive”.

Turning to `C[C@@H]1CC[C@@]2(OC1)O[C@H]1[C@@H](O)[C@H]3[C@@H]4CC[C@H]5C[C@@H](O[C@@H]6O[C@H](CO)[C@H](O[C@@H]7O[C@H](CO)[C@@H](O)[C@H](O[C@@H]8OC[C@@H](O)[C@H](O)[C@H]8O)[C@H]7O[C@@H]7O[C@H](CO)[C@@H](O)[C@H](O[C@@H]8O[C@H](CO)[C@@H](O)[C@H](O)[C@H]8O)[C@H]7O)[C@H](O)[C@H]6O)[C@H](O)C[C@]5(C)[C@H]4CC[C@]3(C)[C@H]1[C@@H]2C`, the Potency was 4.59 µM (active).

On to `CC(O)C#N` (stereo not given), for which the Potency result is “inactive”.

`CSCCCN=C=S`: the Potency result was “inactive”.

On to `CC(C)CC(C)Nc1ccc(Nc2ccccc2)cc1` (stereo not given), for which the Potency result was “inactive”.

On to `CC(=O)OC1(c2ccccc2)CCN(CCc2ccccc2)CC1`, for which the Potency entry was “inactive”.

Regarding `C=CC(=O)OCCCCOC(=O)C=C`, the Potency entry was “inactive”.

Regarding `CNC(C)Cc1ccc2c(c1)OCO2` (stereo not given), the Potency result was “inactive”.

In the case of `O=C(CBr)c1ccc(O)cc1`, the Potency entry was “inactive”.

As for `O=c1[nH]c2ccccc2n1C1CCN(CCCC(c2ccc(F)cc2)c2ccc(F)cc2)CC1`, the Potency result was “inactive”.

Take `Cc1c(Cl)c(=O)oc2cc(OP(=O)(OCCCl)OCCCl)ccc12`: the Potency result is “inactive”.

Turning to `CC1(C)C(/C=C(\Cl)C(F)(F)F)C1C(=O)OC(C#N)c1cccc(Oc2ccccc2)c1` (stereo not given), the Potency result is “inactive”.

As for `BrC(Br)C(Br)(Br)Br`, the Potency entry was “inactive”.

`CCC[CH2][Sn]([CH2]CCC)([CH2]CCC)[O]C(=O)c1ccccc1`: the Potency is 17.2 µM (active).

As to `ClC(Cl)=C(Cl)Cl`, the Potency entry is “inactive”.

Regarding `CCN(CC)C(=S)[S-].CCN(CC)C(=S)[S-].[Zn+2]`, the Potency was 68 µM (active).

For the molecule `CCc1ccccc1C`, the Potency entry is “inactive”.

Take `CCCCCCCCCCCCBr`: the Potency entry is “inactive”.

As for `CC(C)CC(C)(c1ccc(O)cc1)c1ccc(O)cc1`, the Potency entry is “inactive”.

For `CCN`, the Potency entry was “inactive”.

For `CCOP(=S)(OCC)SCS(=O)(=O)C(C)(C)C`, the Potency result is “inactive”.

Consider `Cl/C=C\CCl`, for which the Potency entry was “inactive”.

Take `CCCCCCCCCCCCCN1CC(C)OC(C)C1` (stereo not given): the Potency result is “inactive”.

On to `COc1ccc(/C(=C/C(=O)N2CCOCC2)c2ccc(Cl)cc2)cc1OC`, for which the Potency result was “inactive”.

With `Cc1cc(C)cc(OP(=O)(Oc2cc(C)cc(C)c2)Oc2cc(C)cc(C)c2)c1`, the Potency entry is “inactive”.
